Laboratory results as given in PubChem BioAssay (NCI).
Compounds without any hit were thinned out: in the full panel of roughly 83,000, 20% have a hit.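 In brief: 96-well plates, 48 h treatment, single concentration, percent growth endpoint.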 Active and inactive are the calls of the source. Rule for the calls: active = growth percent below 10; inactive = the rest.

What was measured:
Test in all cases: NCI-60 one-dose screen, 48 h (100 = growth as untreated, 0 = no growth, -100 = all killed)
Settings in all cases: 10 µM unless noted
SR leukemia = tested on: SR leukemia
RPMI-8226 leukemia = tested on: RPMI-8226 leukemia
OVCAR-8 ovarian = tested on: OVCAR-8 ovarian
OVCAR-5 ovarian = tested on: OVCAR-5 ovarian
OVCAR-4 ovarian = tested on: OVCAR-4 ovarian
SK-OV-3 ovarian = tested on: SK-OV-3 ovarian
IGROV1 ovarian = tested on: IGROV1 ovarian
OVCAR-3 ovarian = tested on: OVCAR-3 ovarian
HS 578T breast = tested on: HS 578T breast
NCI/ADR-RES ovarian = tested on: NCI/ADR-RES ovarian
T-47D breast = tested on: T-47D breast
BT-549 breast = tested on: BT-549 breast
MDA-MB-435 melanoma = tested on: MDA-MB-435 melanoma
SW-620 colon = tested on: SW-620 colon
MCF7 breast = tested on: MCF7 breast
HCT-116 colon = tested on: HCT-116 colon
HCC-2998 colon = tested on: HCC-2998 colon
KM12 colon = tested on: KM12 colon

Measured: growth

Nc1nc(=O)n([C@H]2CC=C(CO)O2)cc1F
inactive: SR leukemia 86.1% | RPMI-8226 leukemia 101% | OVCAR-8 ovarian 99.7% | OVCAR-5 ovarian 89.3% | OVCAR-4 ovarian 107% | SK-OV-3 ovarian 101% | IGROV1 ovarian 95.2% | OVCAR-3 ovarian 104% | HS 578T breast 83.6% | NCI/ADR-RES ovarian 104% | T-47D breast 98.6% | BT-549 breast 114% | MDA-MB-435 melanoma 97.8% | SW-620 colon 90.5% | MCF7 breast 95.8% | HCT-116 colon 108% | HCC-2998 colon 104% | KM12 colon 103%

O=C(Nc1ncc(Cc2ccc(Cl)cc2)s1)C1=NCCCCN1
inactive: SR leukemia 106% | RPMI-8226 leukemia 97% | OVCAR-8 ovarian 106% | OVCAR-5 ovarian 105% | OVCAR-4 ovarian 105% | SK-OV-3 ovarian 106% | IGROV1 ovarian 107% | OVCAR-3 ovarian 110% | HS 578T breast 109% | NCI/ADR-RES ovarian 106% | T-47D breast 92.5% | BT-549 breast 104% | MDA-MB-435 melanoma 101% | SW-620 colon 103% | MCF7 breast 89.1% | HCT-116 colon 100% | HCC-2998 colon 118% | KM12 colon 103%

CN1CC(c2ccccc2)C(C(=O)c2ccc(Br)cc2)C12C(=O)Nc1ccccc12 (stereo not given)
inactive: SR leukemia 97% | RPMI-8226 leukemia 88.2% | OVCAR-8 ovarian 98.8% | OVCAR-5 ovarian 98.9% | OVCAR-4 ovarian 96.3% | SK-OV-3 ovarian 93.6% | IGROV1 ovarian 79.7% | OVCAR-3 ovarian 101% | HS 578T breast 94.2% | NCI/ADR-RES ovarian 79.7% | T-47D breast 81.5% | BT-549 breast 111% | MDA-MB-435 melanoma 106% | SW-620 colon 95.4% | MCF7 breast 98.5% | HCT-116 colon 86.3% | HCC-2998 colon 99.7% | KM12 colon 101%

Cc1nc2c(c(-c3ccccc3)n1)Cc1c(ccc3ccccc13)O2
inactive: SR leukemia 107% | RPMI-8226 leukemia 87% | OVCAR-8 ovarian 95.1% | OVCAR-5 ovarian 93.1% | OVCAR-4 ovarian 99.4% | SK-OV-3 ovarian 96.4% | IGROV1 ovarian 118% | OVCAR-3 ovarian 99.1% | HS 578T breast 83.3% | NCI/ADR-RES ovarian 98% | T-47D breast 84.6% | BT-549 breast 90% | MDA-MB-435 melanoma 119% | SW-620 colon 96.4% | MCF7 breast 89.1% | HCT-116 colon 90.6% | HCC-2998 colon 111% | KM12 colon 89.1%

Cc1ccc2c(c1)CC(O)CC1C(=O)N(CCO)CC(=O)N21 (stereo not given)
inactive: SR leukemia 87.3% | RPMI-8226 leukemia 98.8% | OVCAR-8 ovarian 101% | OVCAR-5 ovarian 101% | OVCAR-4 ovarian 113% | SK-OV-3 ovarian 103% | IGROV1 ovarian 112% | OVCAR-3 ovarian 115% | HS 578T breast 103% | NCI/ADR-RES ovarian 104% | T-47D breast 93.1% | BT-549 breast 103% | MDA-MB-435 melanoma 106% | SW-620 colon 106% | MCF7 breast 96.8% | HCT-116 colon 95.9% | HCC-2998 colon 104% | KM12 colon 105%

COc1cc2c(cc1OC)CC[N+](CCC[N+](C)(C)C)=C2
inactive: SR leukemia 89.8% | RPMI-8226 leukemia 103% | OVCAR-8 ovarian 110% | OVCAR-5 ovarian 91.5% | OVCAR-4 ovarian 99% | SK-OV-3 ovarian 92.9% | IGROV1 ovarian 99.6% | OVCAR-3 ovarian 108% | HS 578T breast 111% | NCI/ADR-RES ovarian 102% | T-47D breast 103% | BT-549 breast 92.8% | MDA-MB-435 melanoma 103% | SW-620 colon 113% | MCF7 breast 95.1% | HCT-116 colon 95.2% | HCC-2998 colon 89.5% | KM12 colon 103%

COc1cc(/C=C2\CN(S(=O)(=O)c3ccc(C)cc3)C/C(=C\c3cc(CN4CCCC4)c(O)c(OC)c3)C2=O)cc(CN2CCCC2)c1O
active: SR leukemia -19.4% | RPMI-8226 leukemia -34.6% | OVCAR-8 ovarian 8.04% | OVCAR-5 ovarian -2.7% | IGROV1 ovarian -20.1% | OVCAR-3 ovarian -27.8% | HS 578T breast 9.95% | MDA-MB-435 melanoma -76.8% | SW-620 colon -68.1% | MCF7 breast -25.5% | HCT-116 colon -91.7% | HCC-2998 colon -89.5% | KM12 colon -63.9%
inactive: OVCAR-4 ovarian 12.1% | SK-OV-3 ovarian 33.9% | NCI/ADR-RES ovarian 77.8% | T-47D breast 40% | BT-549 breast 12.7%

CN1CCN(Cc2ccc(NC(=O)c3cncc(C#Cc4c(N)ncc5cc(F)ccc45)c3)cc2C(F)(F)F)CC1
active: SR leukemia 0.501% | RPMI-8226 leukemia -14% | SW-620 colon -53.1% | MCF7 breast -75.9% | HCT-116 colon -78.7% | KM12 colon 5.8%
inactive: OVCAR-8 ovarian 28% | OVCAR-5 ovarian 43.7% | OVCAR-4 ovarian 54.4% | SK-OV-3 ovarian 82.6% | IGROV1 ovarian 15.1% | OVCAR-3 ovarian 76.3% | HS 578T breast 31.8% | NCI/ADR-RES ovarian 10.3% | T-47D breast 77% | BT-549 breast 56.6% | MDA-MB-435 melanoma 26.4% | HCC-2998 colon 51.4%

CCOC(=O)C1=C(C)N(C)C(=O)N(C)C1c1ccccc1 (stereo not given)
inactive: SR leukemia 125% | RPMI-8226 leukemia 99.4% | OVCAR-8 ovarian 104% | OVCAR-5 ovarian 84.1% | OVCAR-4 ovarian 103% | SK-OV-3 ovarian 93.9% | IGROV1 ovarian 110% | OVCAR-3 ovarian 99.1% | HS 578T breast 108% | NCI/ADR-RES ovarian 100% | T-47D breast 96.3% | BT-549 breast 110% | MDA-MB-435 melanoma 89.2% | SW-620 colon 97.5% | MCF7 breast 107% | HCT-116 colon 79.4% | HCC-2998 colon 93.2% | KM12 colon 103%

N#C/C(=C\c1cccc2cnccc12)N1N=NC2C=CC=CC21 (stereo not given)
inactive: SR leukemia 26.3% | RPMI-8226 leukemia 18.8% | OVCAR-8 ovarian 42.9% | OVCAR-5 ovarian 51.8% | OVCAR-4 ovarian 25.2% | SK-OV-3 ovarian 86.1% | IGROV1 ovarian 27.9% | HS 578T breast 24.2% | NCI/ADR-RES ovarian 42.7% | T-47D breast 23.8% | BT-549 breast 41.6% | SW-620 colon 13.1% | MCF7 breast 13.6% | HCT-116 colon 14.2% | HCC-2998 colon 91.7% | KM12 colon 43.5%
active: OVCAR-3 ovarian 6.92% | MDA-MB-435 melanoma 9.28%

c1ccc(Cn2cc3c(c2)-c2nc(Nc4ccccc4)ncc2CC3)cc1
inactive: SR leukemia 114% [100 µM] | RPMI-8226 leukemia 88.2% [100 µM] | OVCAR-8 ovarian 67.5% [100 µM] | OVCAR-5 ovarian 82.8% [100 µM] | OVCAR-4 ovarian 63.3% [100 µM] | SK-OV-3 ovarian 63.1% [100 µM] | IGROV1 ovarian 62.9% [100 µM] | OVCAR-3 ovarian 85.9% [100 µM] | HS 578T breast 68.9% [100 µM] | NCI/ADR-RES ovarian 83.9% [100 µM] | T-47D breast 74.3% [100 µM] | BT-549 breast 87.6% [100 µM] | MDA-MB-435 melanoma 96% [100 µM] | SW-620 colon 92% [100 µM] | MCF7 breast 70.5% [100 µM] | HCT-116 colon 80.6% [100 µM] | HCC-2998 colon 99.9% [100 µM] | KM12 colon 87% [100 µM]

C#CCOc1cc(/C=N/Nc2nc(-c3ccc(OC)cc3)cs2)ccc1O
inactive: SR leukemia 74.4% | RPMI-8226 leukemia 63.3% | OVCAR-8 ovarian 87.9% | OVCAR-5 ovarian 97.1% | OVCAR-4 ovarian 71.7% | SK-OV-3 ovarian 99.4% | IGROV1 ovarian 91.8% | OVCAR-3 ovarian 86.3% | HS 578T breast 95.8% | NCI/ADR-RES ovarian 85.1% | T-47D breast 61.2% | BT-549 breast 84.5% | MDA-MB-435 melanoma 94.7% | SW-620 colon 94.8% | MCF7 breast 68.9% | HCT-116 colon 76.5% | HCC-2998 colon 92.4% | KM12 colon 88.6%

O=c1c(/C=C/c2c(O)ccc3ccccc23)nnc2sc(-c3cccc([N+](=O)[O-])c3)nn12
inactive: SR leukemia 28.3% | RPMI-8226 leukemia 57.3% | OVCAR-8 ovarian 22.4% | OVCAR-5 ovarian 82.1% | OVCAR-4 ovarian 25.5% | SK-OV-3 ovarian 46% | IGROV1 ovarian 43.1% | OVCAR-3 ovarian 15.2% | HS 578T breast 68.3% | NCI/ADR-RES ovarian 29.4% | T-47D breast 33.6% | BT-549 breast 65.1% | MDA-MB-435 melanoma 47.5% | SW-620 colon 32.5% | MCF7 breast 27.4% | HCT-116 colon 10.5% | HCC-2998 colon 60.9% | KM12 colon 37.2%

COc1ccc(-c2ccc(-c3ccc(C(=N)N)o3)o2)cc1
inactive: RPMI-8226 leukemia 14.3% | OVCAR-8 ovarian 28.9% | OVCAR-5 ovarian 38.4% | OVCAR-4 ovarian 58.8% | SK-OV-3 ovarian 35.8% | IGROV1 ovarian 57.1% | HS 578T breast 56.2% | NCI/ADR-RES ovarian 14.4% | T-47D breast 26.7% | BT-549 breast 59.6% | SW-620 colon 12.9% | MCF7 breast 10.4% | KM12 colon 11%
active: SR leukemia -4.13% | OVCAR-3 ovarian -27.8% | MDA-MB-435 melanoma -65.4% | HCT-116 colon -5.19% | HCC-2998 colon -48.7%

Cc1c(CC(=O)Nc2ccccc2)nnn1-c1ccccc1
inactive: SR leukemia 103% | RPMI-8226 leukemia 103% | OVCAR-8 ovarian 105% | OVCAR-5 ovarian 108% | OVCAR-4 ovarian 115% | SK-OV-3 ovarian 110% | IGROV1 ovarian 106% | OVCAR-3 ovarian 115% | HS 578T breast 102% | NCI/ADR-RES ovarian 99.5% | T-47D breast 101% | BT-549 breast 112% | MDA-MB-435 melanoma 115% | SW-620 colon 110% | MCF7 breast 99.6% | HCT-116 colon 106% | HCC-2998 colon 102% | KM12 colon 108%
